Screening data (PubChem)
This is a sample that favours compounds with a hit; in the whole collection about 1.5% have one here.
ARNT TACC3 PPI – disrupts binding between human ARNT and TACC3; 390,000 tested, 0.66% active; AlphaScreen His-ARNT PAS-B/GST-TACC3 binding, luminescence; TACC3 fragment carries E629A point mutation; inhibition, % at 9.99 µM;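 active = mean inhibition of replicates at least 50% and at least half of replicates each reaching 50%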;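 note: 0% = complete ARNT plus TACC3 wells and 100% = ARNT alone without TACC3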
AI-2 QS mod – modulates the Vibrio harveyi AI-2 quorum sensing system. activity change, % at 7.5 µM. 300,000 tested, 0.4% active. Vibrio harveyi JMH597 AI-2 luminescence/OD600 ratio, 9 h; hits give low values; strain lacks LuxN and CqsS sensors; 0 = neutral-control median; in the data active = activity change below about -75%, passing the limit was not always enough;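 note: luminescence divided by OD600 gain over 9 h not by final OD600 alone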
Rin1-Abl PPI inh – blocks binding of human Rin1 to Abl | P00519+Q13671 | TR-FRET Rin1/Abl binding, biochemical | inhibition, % at 7.35 µM | 360,000 tested, 0.4% active | AID 588664; in the data active = inhibition above about 5%, passing the limit was not always enough
sPLA2-III inh – Inhibits HGIII-sPLA2 liposome hydrolysis, primary screen. Q9NZ20. QFRET BODIPY PC-A2 liposome hydrolysis, fluorescence. 370,000 tested, 0.56% active. inhibition, % at 12.2 µM;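 active = inhibition above mean plus 3 SD of compounds lying within the high and low control bounds, cut at about 19% in these data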;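 note: 0% = median of test compound wells and 100% = no enzyme DMSO wells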
Target sequence (Q9NZ20 whole entry, looked up): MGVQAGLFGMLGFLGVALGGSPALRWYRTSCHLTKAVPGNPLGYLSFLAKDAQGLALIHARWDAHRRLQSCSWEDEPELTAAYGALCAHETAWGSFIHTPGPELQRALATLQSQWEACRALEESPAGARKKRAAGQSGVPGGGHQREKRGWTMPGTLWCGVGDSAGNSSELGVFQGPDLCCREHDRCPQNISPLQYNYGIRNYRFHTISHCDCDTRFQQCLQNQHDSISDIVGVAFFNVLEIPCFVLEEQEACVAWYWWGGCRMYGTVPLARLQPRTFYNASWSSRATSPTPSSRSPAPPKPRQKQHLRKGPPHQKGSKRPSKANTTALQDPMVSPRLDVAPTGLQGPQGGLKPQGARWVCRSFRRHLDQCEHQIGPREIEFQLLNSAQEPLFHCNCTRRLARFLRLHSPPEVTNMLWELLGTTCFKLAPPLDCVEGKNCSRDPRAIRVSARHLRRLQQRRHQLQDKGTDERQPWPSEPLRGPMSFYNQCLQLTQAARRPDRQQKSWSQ
Rin1-Abl confirm – Rin1-Abl interaction inhibition confirmation; TR-FRET Rin1-Abl binding, purified proteins; shares compounds with Rin1-Abl PPI inh; inhibition, % at 7.35 µM; 1,300 tested, 49% active; AID 602124
GFP quencher – GFP fluorescence interference artifact; shares compounds with Rin1-Abl PPI inh; inhibitors/quenchers counterscreen; inhibition, % at 6.75 µM; 1,300 tested, 8.5% active; AID 602125;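 note: ABL1-eGFP fusion protein alone without its partner RIN1-SBP; 0% = protein with vehicle and 100% = wells lacking protein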
GFP quench dose – counter-screen for Rin1-Abl inhibitors: GFP quenchers, dose response | shares compounds with Rin1-Abl PPI inh | GFP fluorescence interference/quenching counterscreen | IC50, µM | 230 tested, under 10 active; call rule not given here;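 note: ABL1-eGFP fusion protein alone without its RIN1 binding partner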
ARNT Alpha ctr – AlphaScreen artifact in ARNT/TACC3 counter-screen; shares compounds with ARNT TACC3 PPI; His-ARNT PASB-GST AlphaScreen artifact counter-screen, luminescence; AC50, µM (titrated, usually from 68 µM), for the others: top-dose activity change, negative = signal decrease; 1,200 tested, 50% active; AID 651705;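 active = every separate test run was called active for a drop in luminescence, with AC50 within twice the top valid dose, actives reach about 71 µM in these data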
Starred values were filed as active, the others as inactive; . = no result given; [ ] = remark or other dose. Cut-off read from the data, not from the text of the source, unless noted: active = inhibition above about 6.5%; inactive = the rest.

SMILES	ARNT TACC3 PPI	AI-2 QS mod	Rin1-Abl PPI inh	sPLA2-III inh	Rin1-Abl confirm	GFP quencher	others
O=C(NCCN1CCCCC1)c1cc(-c2ccccc2)on1	.	.	.	.	.	.	ARNT Alpha ctr=5%[38 µM]
CC(C)CNC1=CC(=O)CC(c2ccco2)C1 (stereo not drawn)	9	22	5.9*	-4	0	4
C[C@@H]1CN([C@@H](C)CO)C(=O)c2cc(/C=C/c3ccccc3)cnc2O[C@H]1CN(C)C(=O)c1ccc(F)cc1	2	.	.	.	.	.
COc1ccccc1CNC(=O)C[C@H]1C[C@H]2c3cc(NC(=O)Cc4ccncc4)ccc3O[C@H]2[C@@H](CO)O1	5	.	.	.	.	.
Cc1ccc(S(=O)(=O)NCCCNc2ccc([N+](=O)[O-])cc2)cc1	7	-60	1	-26	.	.
CCn1nc(C(=O)NNC(=O)c2ccccc2)c2ccccc2c1=O	2	.	0	-4	.	.
O=C(CC1C(=O)NCCN1Cc1c(F)cccc1Cl)NCCCOc1cccnc1 (stereo not drawn)	21	27	14*	-1	12*	-1
O=C(Nc1ccc(C(=O)OC[C@@H]2CCCN3CCCC[C@H]23)cc1)c1cccc(Br)c1	9	14	8.5*	-2	10*	-1
NS(=O)(=O)c1ccc(N=Nc2ccc(O)c3ncccc23)cc1	.	20	11*	46*	4	13*
O=C(CCN1C(=O)[C@@H]2Cc3ccccc3CN2C1=O)NCc1ccc(Cl)cc1	6	2	29*	3	-1	0
C[C@@H]1CN([C@@H](C)CO)C(=O)Cc2cc(NS(=O)(=O)c3cn(C)cn3)ccc2O[C@H]1CN(C)S(=O)(=O)c1ccccc1	-7	.	.	.	.	.
C[C@@H]1CN([C@@H](C)CO)S(=O)(=O)c2ccc(C#CC3CC3)cc2O[C@@H]1CN(C)C(=O)c1cnccn1	5	.	.	.	.	.
CCCC#Cc1ccc2c(c1)O[C@@H](CN(C)C(=O)C1CC1)[C@@H](C)CN([C@H](C)CO)S2(=O)=O	11	.	.	.	.	.
C[C@H](CO)N1C[C@H](C)[C@@H](CN(C)S(=O)(=O)c2cn(C)cn2)OCc2ccccc2-c2c(n(C)c3ccccc23)C1=O	7	.	.	.	.	.
CCCC(=O)Nc1ccc2c(c1)C(=O)N(C)C[C@@H](OC)[C@@H](C)CN(CCc1ccccc1)[C@H](C)CO2	-1	.	.	.	.	.
Cc1c(NC(=O)c2ccc(Cl)s2)c(=O)n(-c2ccccc2)n1C	0	12	6.2*	19	-2	1
CC1CCN(c2nc3c(c(=O)n(C)c(=O)n3C)n2Cc2ccccc2)CC1	4	11	5	-1	.	.
COC(=O)CCCn1cc(CN2CC(N3CCN(C4CCN(C)CC4)CC3)CS2(=O)=O)nn1 (stereo not drawn)	.	.	.	15	.	.
COc1cccc(CC(=O)Nc2ccc(S(=O)(=O)N3CCCCC3)cc2)c1	-2	.	8.9*	-22	5	0
CCCC(=O)Nc1ccc2c(c1)C(=O)N(C)[C@H]1CC[C@@H](CC(=O)NCC3CCCCC3)O[C@H]1CO2	-4	.	.	.	.	.
Cc1ccc(S(=O)(=O)NCC[C@@H]2CC[C@H](NC(=O)c3cnccn3)[C@H](CO)O2)cc1	-24	.	.	.	.	.
Cc1cc(C)nc(N(C#N)Cc2ccccc2)n1	21	26	7.2*	-5	-2	1
CCC(=O)NC(c1ccco1)c1cc(Cl)c2cccnc2c1O (stereo not drawn)	-2	53	7	16	.	.
Cn1c(=O)c(C(N)=S)cn(-c2ccccc2)c1=O	-7	15	2	15	.	.
C[C@H](CO)N1C[C@H](C)[C@@H](CN(C)C(=O)Nc2ccc(F)cc2)Oc2ccc(NC(=O)Cc3cn(C)c4ccccc34)cc2C1=O	7	.	.	.	.	.
SMILES	ARNT TACC3 PPI	AI-2 QS mod	Rin1-Abl PPI inh	sPLA2-III inh	Rin1-Abl confirm	GFP quencher	others
O=C(Nc1ccc2c(c1)OCO2)c1ccc[n+]([O-])c1	-13	16	5.0*	-1	2	-2
Cc1ccc(C2N(c3cccc(Cl)c3)C(=O)N3CCCN23)cc1 (stereo not drawn)	-3	32	29*	9	30*	-1	GFP quench dose=>68
CCOCC(=O)N1CCc2ccccc21	0	-7	6.3*	7	-1	2
CC(=O)Nc1ccc(NC(=O)CSc2nnc(-c3ccccc3)n2Cc2ccc3c(c2)OCO3)cc1	7	35	7.8*	1	4	0
C#CCOCCOCCOCCNc1nc(N2CCOCC2)nc(N2CCN(C(=O)[C@H](Cc3ccc(O)cc3)n3cc([C@@H](N)CC(C)C)nn3)CC2)n1	-5	11	14*	2	15*	0
COCCNc1ncnc2c1ncn2[C@H]1CN(Cc2ccc(-c3ccccc3)cc2)C[C@@H](CO)O1	.	.	9.6*	-8	11*	-1
CCCCCCCOC(=O)C1=C(C)Nc2ncnn2C1c1cccs1 (stereo not drawn)	0	44	7.5*	-3	-1	-1
O=C(O)c1cccc(NC2=C(N3CCOCC3)C(=O)c3ccccc3C2=O)c1	24	18	7.2*	0	-7	-1
Oc1ccc(/C=N/Nc2ccc(C(F)(F)F)cn2)c(O)c1	.	22	5	-28	.	.
Cc1c(NC(=O)c2ccc(N(C)S(=O)(=O)c3ccccc3)cc2)c(=O)n(-c2ccccc2)n1C	5	19	9.8*	-1	1	-2
COc1ccccc1N1CCN(Cc2ccc(O)c3ncccc23)CC1	70*	-42	18*	13	3	2	ARNT Alpha ctr=2.8µM*
O=C(Nc1ccc(Nc2ccccc2)cc1)c1cc([N+](=O)[O-])ccc1Cl	2	-22	1	-2	.	.
Cc1n[nH]c(=O)nc1NCc1ccco1	-2	7	-1	2	.	.
C[C@@H]1CN([C@@H](C)CO)C(=O)Cc2cc(NC(=O)C3CC3)ccc2O[C@@H]1CN(C)Cc1ccc(C(=O)O)cc1	-3	.	.	.	.	.
COc1ccccc1NC(=O)N[C@@H]1C=C[C@@H](CC(=O)N[C@@H](C)c2ccccc2)O[C@@H]1CO	-7	.	.	.	.	.
C[C@@H]1CN([C@@H](C)CO)C(=O)c2cc(NC(=O)c3ccccc3)ccc2O[C@@H](C)CCCCO[C@@H]1CN(C)C(=O)NC1CCCCC1	-2	.	.	.	.	.
COc1ccc(Nc2nc(OC)nc(OC)n2)cc1	11	-1	-1	1	.	.
CC(=O)Nc1cccc(-c2ccnc3c2CC(C)(C(=O)NCc2ccc(N(C)C)cc2)O3)c1 (stereo not drawn)	.	.	6.7*	8	6	-2
Cc1ccc(C(=O)NC(=S)NNC(=O)c2ccccc2[N+](=O)[O-])cc1	-6	28	1	0	.	.
